# Assay results from PubChem BioAssay AID1159580 (chemical genetic matrix, 2015).
# The whole screen tested about 5,500 compounds, of which about 2,000 (36%) were called active. Another 18% or so got no clear call; they are omitted. The list shows a part of the results. Values without a mark were called inactive. No stated cut-off is given here; in the data, active means normalized growth mostly below about 0.91 (no sharp cut-off); inconclusive means no clear call, values can overlap the other calls; inactive means mostly above about 0.92.
# Experiment: chemical genetic growth profiling, strain panel (AID 1159580);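 further: tested at 20 µM; growth read once vehicle control cultures reached saturation at 30 °C; 1 = growth at the plate median or of vehicle wells; lower values mean less growth of the strain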
# Conditions: growth OD
# [1] = S. cerevisiae deletion strains, locus YAL013W, strain DEP1, active compounds read low
# [2] = S. cerevisiae deletion strains, locus YBR229C, strain ROT2, active compounds read low
# [3] = S. cerevisiae deletion strains, locus YCL061C, strain MRC1, active compounds read low
# [4] = S. cerevisiae deletion strains, locus YDL101C, strain DUN1, active compounds read low
# [5] = S. cerevisiae deletion strains, locus YDR150W, strain NUM1, active compounds read low
# [6] = S. cerevisiae deletion strains, locus YEL061C, strain CIN8, active compounds read low
# [7] = S. cerevisiae deletion strains, locus YGR078C, strain PAC10, active compounds read low
# [8] = S. cerevisiae deletion strains, locus YHR030C, strain SLT2, active compounds read low
# [9] = S. cerevisiae deletion strains, locus YHR087W, strain rtc3, active compounds read low
# [10] = S. cerevisiae deletion strains, locus YJR043C, strain POL32, active compounds read low
# [11] = S. cerevisiae deletion strains, locus YJR075W, strain HOC1, active compounds read low
# [12] = S. cerevisiae deletion strains, locus YKL190W, strain CNB1, active compounds read low
# [13] = S. cerevisiae deletion strains, locus YLR039C, strain RIC1, active compounds read low
# [14] = S. cerevisiae deletion strains, locus YLR058C, strain SHM2 (second series), active compounds read low
# [15] = S. cerevisiae deletion strains, locus YLR085C, strain ARP6, active compounds read low
# [16] = S. cerevisiae deletion strains, locus YLR262C, strain YPT6, active compounds read low
# [17] = S. cerevisiae deletion strains, locus YML094W, strain GIM5, active compounds read low
# [18] = S. cerevisiae deletion strains, locus YMR219W, strain ESC1, active compounds read low
# [19] = S. cerevisiae deletion strains, locus YNL153C, strain GIM3, active compounds read low
# [20] = S. cerevisiae deletion strains, locus YNL298W, strain CLA4 (second series), active compounds read low
# [21] = S. cerevisiae deletion strains, locus YNL322C, strain KRE1, active compounds read low
# [22] = S. cerevisiae deletion strains, locus YNR030W, strain Alg12, active compounds read low
# [23] = S. cerevisiae deletion strains, locus YPL055C, strain LGE1, active compounds read low
# [24] = S. cerevisiae deletion strains, locus YPL241C, strain CIN2, active compounds read low
# [25] = S. cerevisiae deletion strains, locus YPR135W, strain CTF4, active compounds read low
compound,measurement,setting,value
CC(=O)C1COc2ccc(C)cc2C1=O (stereo not drawn),normalized growth,[1],0.972
same,normalized growth,[2],0.898 (active)
same,normalized growth,[3],0.916
same,normalized growth,[4],0.838 (active)
same,normalized growth,[5],0.984
same,normalized growth,[6],0.924
same,normalized growth,[7],0.952
same,normalized growth,[8],0.291 (active)
same,normalized growth,[9],0.916
same,normalized growth,"S. cerevisiae deletion strains, locus YJL187C, strain SWE1, active compounds read low",0.888 (active)
same,normalized growth,[10],0.931
same,normalized growth,[11],0.903
same,normalized growth,[12],0.832 (active)
same,normalized growth,[13],0.173 (active)
same,normalized growth,[14],0.923 (active)
same,normalized growth,[15],0.44 (active)
same,normalized growth,[16],0.176 (active)
same,normalized growth,[17],0.848 (active)
same,normalized growth,[18],0.928 (active)
same,normalized growth,"S. cerevisiae deletion strains, locus YMR263W, strain SAP30, active compounds read low",0.96
same,normalized growth,[19],0.954
same,normalized growth,[20],0.855
same,normalized growth,[21],0.979
same,normalized growth,[22],0.901
same,normalized growth,[23],0.93
same,normalized growth,[24],0.914
same,normalized growth,[25],0.58 (active)
c1ccc(Sc2c(-c3ccccc3)nc3ccccn23)cc1,normalized growth,[1],0.895 (active)
same,normalized growth,[2],0.9 (active)
same,normalized growth,[3],0.906 (active)
same,normalized growth,[4],0.929
same,normalized growth,[5],0.8
same,normalized growth,[6],0.869 (active)
same,normalized growth,[7],0.884 (active)
same,normalized growth,[8],0.193 (active)
same,normalized growth,[9],0.921
same,normalized growth,[10],0.93
same,normalized growth,[11],0.833 (active)
same,normalized growth,[12],0.79 (active)
same,normalized growth,[13],0.657 (active)
same,normalized growth,[14],0.899 (active)
same,normalized growth,[15],0.275 (active)
same,normalized growth,[16],0.78 (active)
same,normalized growth,[17],0.886
same,normalized growth,[18],0.897 (active)
same,normalized growth,[19],0.931
same,normalized growth,[20],0.781 (active)
same,normalized growth,[21],0.915 (active)
same,normalized growth,[22],0.714 (active)
same,normalized growth,[23],0.725 (active)
same,normalized growth,[24],0.692 (active)
same,normalized growth,[25],0.431 (active)
same,normalized growth,"S. cerevisiae strains, strain wild type, active compounds read low",0.92
